Only some compounds are listed: those with a hit (about 4.8% of all), similar ones and a draw of the others.
USP2a inh: inhibitors of human ubiquitin-specific protease USP2a; 330,000 tested, 0.01% active; AID 463254; USP2 core, Ub-CHOP2 coupled fluorogenic reporter, 485/531; Potency, µM (series often up to 38.3 µM), for inactives: top-dose activity change, negative = inhibition, actives largely listed as inhibitors;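 note: potency is the fitted concentration of half-maximal effect; plate controls were DMSO wells for no effect and full inhibition by NEM control for full effect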
Target sequence (O75604 whole entry, looked up): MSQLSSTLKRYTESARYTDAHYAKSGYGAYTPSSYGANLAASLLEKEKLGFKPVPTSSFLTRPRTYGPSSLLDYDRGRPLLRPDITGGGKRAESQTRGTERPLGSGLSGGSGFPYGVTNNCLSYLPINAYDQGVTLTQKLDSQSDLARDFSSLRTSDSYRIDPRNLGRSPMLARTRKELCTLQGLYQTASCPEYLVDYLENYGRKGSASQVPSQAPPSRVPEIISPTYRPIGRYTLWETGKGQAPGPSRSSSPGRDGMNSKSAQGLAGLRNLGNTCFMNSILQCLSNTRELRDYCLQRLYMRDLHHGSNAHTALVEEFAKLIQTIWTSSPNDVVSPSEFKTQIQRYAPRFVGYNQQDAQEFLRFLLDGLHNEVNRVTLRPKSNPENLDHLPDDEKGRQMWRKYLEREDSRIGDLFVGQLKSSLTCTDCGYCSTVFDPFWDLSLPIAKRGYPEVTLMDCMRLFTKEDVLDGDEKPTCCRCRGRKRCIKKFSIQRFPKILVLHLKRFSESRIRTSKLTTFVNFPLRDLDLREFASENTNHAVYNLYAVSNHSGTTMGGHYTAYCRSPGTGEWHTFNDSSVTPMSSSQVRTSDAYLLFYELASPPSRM
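Deubiquitinase activity read as fluorescence (485/531 nm) after Ub-CHOP2 cleavage activates the enterokinase reporter on its substrate; USP2 core 10nM, Ub-CHOP2 and substrate 25nM each, 30min compound preincubation then 60min RT; data normalized to NEM, curves fitted.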
USP1-UAF1 inh: blocks the human USP1/UAF1 deubiquitinase complex; O94782; recombinant USP1/UAF1, Ub-Rhodamine cleavage fluorescence; AID 743255; 390,000 tested, 0.23% active; Potency, µM (doses to about 57.1 µM), without a hit: at the highest dose activity change, negative = inhibition, usual class: inhibitors; note: potency is the fitted concentration of half-maximal effect; % is set by controls: 0 for no effect and ±100 for the full control effect; nearly all actives have a fitted effect of over 60% in size
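Step one: compound is pinned into 1nM USP1/UAF1 in HEPES pH 7.8 buffer with TCEP. Step two: 15 min room-temperature incubation. Step three: Ub-Rho (150nM final) starts cleavage, tracked by fluorescence over six one-minute reads.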
S2 tox: viability counter-screen for ATXN expression inhibitors. Potency, µM (top dose mostly 56.7 µM), hits mostly cytotoxic. S2 cells (HEK-293 line with an ATXN2-luciferase reporter) viability, CellTiter-Fluor protease fluorescence, 24 h. 400,000 tested, 0.49% active. AID 651635; note: potency is the fitted concentration of half-maximal effect; nearly all actives have a fitted effect of over 40% in size
IL-1B inflam inh: inhibitors of inflammasome signaling (IL-1 beta secretion); THP-1 LPS/ATP IL-1B secretion, AlphaLISA, 16 h; hits give low values; activity change, % at 57.5 µM; 360,000 tested, 4.7% active; AID 743279; in the data active = activity change below about -50%; inconclusive = mostly about -30% to -49%; note: % is set by controls: 0 for no effect and ±100 for the full control effect
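Secreted IL-1B measured by AlphaLISA bead assay after 16 h compound exposure of THP-1 cells; compounds (final up to 57.5 uM) added 1 h before LPS (250 ng/mL) and ATP (1.25 mM) stimulation; lower signal means less secretion.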
ATXN2 expr inh: ATXN2 expression inhibition; HEK-293 ATXN2-luciferase reporter, luminescence, 24 h; Potency, µM (top dose mostly 57 µM), inactives show top-dose activity change, negative = inhibition, actives largely listed as inhibitors; 360,000 tested, 0.72% active; AID 1745845; note: potency is the fitted concentration of half-maximal effect; % is set by controls: 0 for no effect and ±100 for the full control effect; nearly all actives have a fitted effect of over 55% in size
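ATXN2-luciferase reporter cells (luciferase flanked by upstream and downstream ATXN2 gene portions) were treated 24 h at 37 °C with compounds at up to 57 uM. SteadyGlo luminescence gave expression; GF-AFC fluorescence gave viability.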
The depositor's hits bear a star; i = inactive; ? = inconclusive; . = no result shown; [ ] = dose if it differs, or a comment. Unless noted, calls come from the whole dose curve; as a rule, active = well fitted curve in the direction sought with a large enough effect; inconclusive = small, poorly fitted or top-dose-only effect, or another doubt; inactive = no such curve, though single readings can be large; an effect the other way counts as inactive or inconclusive.

SMILES | USP2a inh | USP1-UAF1 inh | S2 tox | IL-1B inflam inh | ATXN2 expr inh
COc1ccc(CC(=O)Nc2oc(-c3ccccc3)c(-c3ccccc3)c2C#N)cc1OC | -4.6% | -20.3% | i | -6.7 | -12.2%
Cc1cc(C)n(CCNC(=O)C2CCC(=O)N(Cc3ccc(Cl)cc3)C2)n1 (stereo not drawn) | 2.6% | -9.5% | i | 2.9 | 5.7%
COc1ccc2ccccc2c1/C=N/NC(=O)c1ccc(C)nc1 | -6.6% | -11.6% | i | -10.0 | .
CCOC(=O)N1CCN(C(=O)c2ccc(CSc3ccc(Cl)cc3)cc2)CC1 | -6.4% | ? | ? | -80.0* | -29.5%[11.3 µM]
CCN(Cc1ccncc1)C(=O)c1cc(COc2c(F)cccc2F)on1 | -0.4% | -18.2% | i | -5.4 | -1.1%
O=C(O)c1cccc(NC2=C(Cl)C(=O)c3ccccc3C2=O)c1 | 9.6% | ? | 25.1µM* | -65.4* | ?
N#C/C(=C\c1ccncc1)c1ccccn1 | 4.0% | -5.9% | i | -100.0* | 16.8%
CC(C)(C)OC(=O)[C@H](Cc1ccccc1)NC(=O)c1[nH]cnc1C(=O)Nc1cccc(Cl)c1 | -1.9% | -18.4% | 31.6µM* | -51.4* | ?
COC(=O)c1cc(NC(=S)Nc2cc(Cl)cc(Cl)c2)cc(C(=O)OC)c1 | -1.8% | -20.4% | i | -81.4* | -37.4%
O=[N+]([O-])c1ccc2c(c1)-c1ccccc1C2=NO | . | -18.6% | ? | -74.7* | 7.5%
Cc1ccc(NC(=S)NNC(=S)Nc2ccc(C)cc2)cc1 | . | -16.7% | ? | -1.2 | -17.3%
COCCNC(=O)c1cc2c(c(-c3cccc(C#Cc4ccc(OC)c(OC)c4)c3)n1)[C@@H](CCO)N(S(=O)C(C)(C)C)C2 (stereo partly drawn) | . | . | ? | -17.7 | -0.2%
CC(C)CCNC(=O)Cc1csc(-c2ccccc2)n1 | 9.1% | -10.4% | i | 9.6 | 1.2%
CC(=O)c1c(C)n(-c2ccc(C)cc2)c2ccc(OC(=O)COc3ccccc3)cc12 | . | -21.1% | i | . | 16.3%
CCOc1ccc2nc(CN3CCN(Cc4ccccc4OCC)C(CCO)C3)ccc2c1 (stereo not drawn) | -0.8% | -10.8% | i | -69.8* | -16.3%
CCOC(=O)C1(Cc2ccccc2C)CCCN(C(=O)c2ccc(OC)o2)C1 (stereo not drawn) | -2.1% | -15.1% | i | -5.8 | -6.0%
CCn1c(C)c(C)c2cc(C(=O)NCc3ccc(OC)cc3OC)ccc21 | . | -11.6% | . | . | .
COc1ccc(C(=O)c2coc3ccc(O)c(CN4CCCC4)c23)cc1 | -4.8% | -9.3% | ? | -22.9 | -11.8%
CCOc1ccccc1NC1=C(Cl)C(=O)N(Cc2ccccc2)C1=O | -0.4% | -10.9% | i | -4.8 | -18.9%
Cc1ccc(/C=C(\C#N)C(=O)N2CCCC2)c(C)c1 | 7.7% | -17.9% | i | -86.5* | 26.1%
CO[C@H]1CN(C)C(=O)c2ccc(NC(=O)C3CCC3)cc2OC[C@H](C)N(Cc2ccc(F)cc2)C[C@@H]1C | . | . | . | -69.9* | .
COc1ccc(Cn2c(O)c(/C=N/NC(=O)c3cccnc3)c3ccccc3c2=O)cc1 | 1.2% | 31.6µM* | . | 130.9 | ?
O=[N+]([O-])c1c(C(Cl)Cl)nn(-c2ccccc2)c1N1CCOCC1 | 9.3% | ? | i | -80.6* | -10.9%[11.3 µM]
COc1ccc(OC)c(C(=O)NC(CC(N)=O)c2ccc(N3CCN(c4ccccn4)CC3)c([N+](=O)[O-])c2)c1 (stereo not drawn) | -1.2% | -29.0% | i | -0.8 | 4.4%
CCCCCc1cc(=O)oc2c(C(CCN(CC)CC)c3ccc(N(C)C)cc3)c(OC)cc(OC)c12 (stereo not drawn) | 0.1% | -12.6% | 25.1µM* | 0.0 | ?
SMILES | USP2a inh | USP1-UAF1 inh | S2 tox | IL-1B inflam inh | ATXN2 expr inh
CCCC(/C=C/c1ccc(OC(C)=O)cc1)=C1/c2ccccc2C(=O)N1c1ccccc1 | 4.5% | ? | . | -62.7* | -0.9%
COc1cc(/C=N\NC(=O)C2COc3ccccc3O2)cc(OC)c1O (stereo not drawn) | 2.2% | -21.1% | i | -70.8* | 5.9%
O=C(NS(=O)(=O)c1ccc(Cl)cc1)c1ccccc1 | -2.7% | -16.0% | i | -0.5 | -6.8%
Cc1ccc(NC(=O)COC(=O)c2cc(=O)c3ccccc3o2)cc1F | 2.0% | 0.6% | i | -5.4 | 2.0%
CCn1nc(C)cc1C(=O)NCC1Cc2cccc(-c3cccnc3)c2O1 (stereo not drawn) | . | . | i | . | .
Cc1oc(=O)oc1CN1CCN(c2cc3c(cc2F)c(=O)c(C(=O)O)c2n3C(C)S2)CC1 (stereo not drawn) | . | . | i | . | -15.9%
COc1ccc(OC(=O)N(CC(=O)O)Cc2ccc(OCCc3nc(-c4ccccc4)oc3C)cc2)cc1 | . | . | i | . | -0.3%
CCO/C(=C/c1sc2ccc(OC)cc2[n+]1CCCS(=O)(=O)[O-])CC | 1.3% | -19.0% | . | -0.1 | .
CC1CCN(S(=O)(=O)c2ccc(C(=O)Nc3nc4ccc(F)cc4s3)cc2)CC1 | . | ? | i | . | 1.9%
CN(C)c1ccc(N=c2sc3ccccc3n2C)cc1 | 3.3% | -9.3% | i | -50.8* | 48.5%
C=CC(=O)Nc1ccc(N(C)c2ccnc(Nc3ccc(N4CCN(C)CC4)cc3)n2)cc1 | 2.3% | -19.6% | 14.1µM* | -77.2* | -37.3%
Cc1[nH]c2ccccc2c1C(=O)/C=C\c1ccccc1Cl | 5.0% | -10.8% | ? | -100.9* | 29.6%
Cc1cccn2c(=O)c3cc(C(=O)NCc4ccco4)c(=N)n(CCOCCO)c3nc12 | -1.0% | -10.6% | i | -56.9* | -14.6%
Cc1[nH]n(-c2ccccc2)c(=O)c1C(c1ccccc1[N+](=O)[O-])C(C#N)C#N (stereo not drawn) | 0.8% | -21.0% | i | -9.2 | .
Cc1ccc(S(=O)(=O)CCc2nnc(NC(=O)CCl)s2)cc1C | 1.1% | -19.4% | i | -100.4* | 6.2%
COc1ccc(OC)c(NC(=O)c2cccc(NC(=O)c3ccco3)c2)c1 | . | -16.8% | i | -14.8 | .
CC1CCC(C(=O)N(c2cc(C#CC(C)(C)C)sc2C(=O)O)C2CCC(O)CC2)CC1 (stereo not drawn) | . | . | . | . | 14.2%
CSc1ccccc1-c1nnc(NC(=O)Cc2ccccc2)o1 | -0.9% | -25.8% | i | -19.0 | -15.7%
O=C(N/N=C/c1ccc(OC(F)F)cc1OC(F)F)NC1CCCCC1 | -7.5% | -12.1% | i | -80.6* | 21.5%
CC[N+](CC)(CC)CCOC(=O)C(C1CCCC1)C1CCCC1 | . | . | i | . | -6.1%

Source: PubChem
